Screens (PubChem BioAssay)
PfHsp40 yeast: compounds rescuing yeast from Plasmodium falciparum HSP40 toxicity; S. cerevisiae expressing PfHsp40, growth rescue, ATP luminescence; growth rescue, % at 12.5 µM; 0.68% of 340,000 active; AID 504582; in the data active = growth rescue above about 28%, passing the limit was not always enough;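 note: yeast W303a lacking pdr1 and pdr3 grown in galactose medium; growth measured after three days at 30 °C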
3CLpro inhibitor: SARS-CoV 3CLpro protease inhibition; 0.14% of 290,000 active; inhibition, % at 6 µM; recombinant SARS-CoV 3CLpro, quenched FRET peptide cleavage; in the data active = inhibition above about 12%
MazEF act: MazEF (E. coli) toxin RNase activation; P0AE70; FAM/BHQ RNA-DNA oligo cleavage fluorescence, 5 h; activation, % at 20 µM; 0.32% of 350,000 active; AID 504720; in the data active = activation above about 50%
Target sequence (P0AE70 whole entry, looked up): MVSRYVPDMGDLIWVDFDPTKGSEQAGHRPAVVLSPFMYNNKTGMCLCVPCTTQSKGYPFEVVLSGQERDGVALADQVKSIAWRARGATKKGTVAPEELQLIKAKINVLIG
BJeLR viability: BJeLR cell viability loss. BJeLR (HRASV12) viability, CellTiter-Glo ATP luminescence, 48 h. inhibition, % (test concentration not listed). 0.17% of 300,000 active; in the data active = inhibition above about 50%
Y pestis TopoI: blocks Yersinia pestis topoisomerase I activity; activity, % at 10 µM; 0.064% of 360,000 active; Y. pestis Topo-I cleavage product accumulation, plate reader; in the data active = activity above about 50%, passing the limit was not always enough
BioA inh: BioA (M. tuberculosis) enzyme inhibition; inhibition, % at 9.99 µM; 0.096% of 360,000 active; AID 602481; purified M. tuberculosis BioA enzyme, plate reader; in the data active = inhibition above about 40%
Numbers without * were called inactive; x = no result shown; + = active, no number. A selection: hits, their analogues and other compounds. The true share with any hit is near 1.1%.

SMILES	PfHsp40 yeast	3CLpro inhibitor	MazEF act	BJeLR viability	Y pestis TopoI	BioA inh
Cc1ccc(Nc2c([N+](=O)[O-])ccc3c2=NC2(CCCCC2)N=3)cc1	59*	2	9	2	-15	1
O=C(O)c1ccc(/C=N/N2CCN(c3ccccc3)CC2)cc1	0	2	8	1	-4	0
O=C(/C=C/c1ccco1)NC(=S)Nc1ccccc1N1CCCC1	59*	1	10	-9	-2	x
CCCCc1ccc(-n2c(Cc3cccs3)n[nH]c2=S)cc1	305*	0	-3	4	15	x
Cc1cc(/C=C2\C(=O)NC(=O)N(c3ccc(Cl)cc3)C2=O)c(C)n1C	-1	5	35	2	-10	x
CCN(CC)S(=O)(=O)c1ccc(Cl)c(NC(=O)c2cc(Cl)ccc2Cl)c1	0	2	54*	2	7	-1
C[C@@H]1CN([C@H](C)CO)C(=O)c2cc(NS(=O)(=O)c3ccc(Cl)cc3)ccc2O[C@H]1CN(C)S(=O)(=O)c1cccs1	x	x	x	x	x	0
Cc1cccc(Nc2nnc(-c3ccc(C(=O)N4C[C@H]5C[C@H](C4)c4cccc(=O)n4C5)cc3)c3ccccc23)c1	84*	-2	8	-12	36	4
CC(=O)c1cccc(N/C=C\C(=O)c2ccc(C)cc2)c1	27*	3	0	-3	12	-2
O=C(Nc1ccc(N2CCOCC2)cc1)c1ccc([N+](=O)[O-])o1	9	-2	-7	-11	-5	0
CSc1nc2ccc(NC(=O)c3cccs3)cc2s1	158*	x	1	x	-11	-5
CC(C)N(Cc1ccccc1)C(=S)NCCN1CCOCC1	35*	1	5	-6	5	x
C[C@@H]1CN([C@@H](C)CO)C(=O)Cc2cc(NS(=O)(=O)c3cccs3)ccc2O[C@@H]1CN(C)Cc1ccc(Oc2ccccc2)cc1	x	x	x	x	x	-1
Cc1ccccc1Cn1nnc(C(=O)Nc2ccc3c(c2)OCCO3)c1N	106*	x	3	-14	8	0
CCOC(=O)Cc1csc(SCC(=O)Nc2cc(Cl)ccc2Oc2ccccc2)n1	0	2	-21	-5	68*	x
S=C1NC[C@H](Cc2ccccc2)N1CCCCC1CCCCC1	64*	3	-1	5	28	0
CO[C@H]1CN(C)C(=O)c2ccc(NC(=O)C3CCCC3)cc2OC[C@@H](C)N(CC2CC2)C[C@H]1C	x	x	x	x	x	-1
COC(=O)c1ccc(/C=N/Nc2nc(-c3ccccc3)cs2)cc1	-1	1	-3	0	-3	-1
C[C@@H]1CN([C@H](C)CO)C(=O)Cc2cc(NS(=O)(=O)c3cccs3)ccc2O[C@H]1CN(C)S(=O)(=O)c1ccc(F)cc1	x	x	x	x	x	-1
O=[N+]([O-])c1ccc(NN=Cc2cccc3ccccc23)nc1	0	x	123*	x	-15	-1
Cc1ccc(NC(=O)COC(=O)CCC2CCCC2)c(Br)c1	0	x	-3	x	70*	x
COc1ccc(S(=O)(=O)NC2CC3CCC2C3)cc1Br (stereo not drawn)	81*	1	6	-6	13	2
CCC(C)(C)n1nnnc1C(c1cccnc1)N1CCN(c2cccc(C(F)(F)F)c2)CC1 (stereo not drawn)	215*	-6	-4	-3	34	3
CN1C(=O)C(C)(C)c2cc(S(=O)(=O)NCc3ccc(C(=O)NCc4ccco4)cc3)ccc21	0	-3	140*	2	2	-1
CCn1cc(C(=O)O)c(=O)c2cc(Br)ccc21	33*	5	2	-3	-3	0
SMILES	PfHsp40 yeast	3CLpro inhibitor	MazEF act	BJeLR viability	Y pestis TopoI	BioA inh
CO[C@@H]1CN(C)C(=O)c2cc(NC(C)=O)ccc2OC[C@@H](C)N(C(=O)CN2CCOCC2)C[C@H]1C	x	x	x	x	x	-1
Cc1cc2cc(C=C(C#N)C#N)c(Cl)nc2cc1C	1	-4	53*	11	-1	-4
CC(NS(=O)(=O)c1cccc(Cl)c1)C(=O)Nc1ccc(-c2nc3ccccc3s2)cc1 (stereo not drawn)	1	-1	-2	-3	11	0
C[C@H](NC(=O)C[C@H]1C=C[C@@H](NC(=O)CN2CCOCC2)[C@H](CO)O1)c1ccccc1	x	x	x	x	x	-2
CC(=O)n1cc(N(C(=O)CCl)c2ccc(C)cc2)c2ccccc21	4	9	1	84*	6	-1
Cc1noc(C)c1S(=O)(=O)Nc1ccc2c(c1)CC(=O)N([C@H](C)CO)C[C@H](C)[C@@H](CN(C)C(=O)Nc1ccc(C(F)(F)F)cc1)O2	x	x	x	x	x	-1
COCC(=O)Nc1ccc2c(c1)OC[C@@H](C)N(Cc1cccc(F)c1)C[C@H](C)[C@H](OC)CN(C)C2=O	x	x	x	x	x	-1
CCSC(=S)c1c(C)[nH]n(-c2ccccc2)c1=O	34*	1	2	8	-2	1
COc1ccccc1/C=C1/SC(=S)N(CCC(=O)Nc2cccnc2)C1=O	0	8	435*	10	18	-2
C[C@H](CO)N1C[C@H](C)[C@@H](CN(C)C(=O)Nc2ccc(C(F)(F)F)cc2)Oc2ccc(NC(=O)Cc3cn(C)c4ccccc34)cc2C1=O	x	x	x	x	x	-3
CCCn1c(N)c(C(=O)CSc2nc(C)cs2)c(=O)[nH]c1=O	26*	0	1	4	-5	x
COc1cc(C(=O)Nc2ccc(Br)cc2C(=O)c2cc(OC)c(OC)c(OC)c2)cc(OC)c1OC	1	2	-8	-14	4	-1
CC1(C)CC(=O)C2=C(C1)OC1=C(C(=O)CC(C)(C)C1)C2c1cc([N+](=O)[O-])cc([N+](=O)[O-])c1O	0	2	4	6	7	x
Oc1ccc(N=Nc2ccc3ccccc3c2)cc1	72*	6	19	7	-23	1
COc1ccc(/C=C/C(=O)NC2CC3CCC2C3)cc1 (stereo not drawn)	-1	-3	4	1	-2	-1
C[C@@H]1CN([C@H](C)CO)C(=O)Cc2cc(NC(=O)Nc3ccc(C(F)(F)F)cc3)ccc2O[C@@H]1CN(C)Cc1ccc(Oc2ccccc2)cc1	x	x	x	x	x	-3
C/C=C/c1ccc2c(c1)O[C@@H](CN(C)C(=O)CN(C)C)[C@H](C)CN([C@@H](C)CO)S2(=O)=O	x	x	x	x	x	1
O=C(N/N=C\c1ccc(F)cc1)c1ccc(F)cc1	-1	4	6	-6	0	-2
O=C(N/N=C\c1cccc([N+](=O)[O-])c1O)C1COc2ccccc2O1 (stereo not drawn)	42*	5	-1	13	1	1
COCC#Cc1cnc2c(c1)C(=O)N([C@H](C)CO)C[C@@H](C)[C@H](CN(C)Cc1ccc(-c3ccccc3)cc1)O2	x	x	x	x	x	0
C[C@H]1CN([C@@H](C)CO)C(=O)c2cc(NC(=O)CCC(F)(F)F)ccc2O[C@H]1CN(C)Cc1ccc2c(c1)OCO2	x	x	x	x	x	5
O=C(NC1CCSc2ccccc21)c1cccc(OC(F)F)c1 (stereo not drawn)	0	3	-16	3	-1	-3
CN(C)CC(=O)N1[C@@H]2c3ccc(-c4ccc(F)cc4)c(=O)n3C[C@@H]2[C@@H](CO)[C@@H]1C(=O)NC1CCC1	x	x	x	x	x	-3
CCOC(=O)N1CCN(c2nc3ccccc3nc2C(C#N)C(=O)NCCc2ccccc2)CC1 (stereo not drawn)	0	0	-50	4	1	-8
